The nature of assay [1]: NCI Yeast Anticancer Drug Screen. Data for the rad50 strain (AID 155).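 Note: 0% = growth of vehicle-only cultures of the same strain.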 The conditions noted are these: S. cerevisiae rad50 strain growth inhibition, stronger effect = higher value. The gist of the method: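 Relative growth inhibition (compound vs vehicle) was measured in yeast with a defined repair-gene alteration.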
A short description of assay [2]: NCI Yeast Anticancer Drug Screen. Data for the mec2-1 strain (AID 157). The following applies: S. cerevisiae mec2-1 strain, stronger effect = higher value. In short, it runs like this: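 Cells of the genetically defined mec2-1 yeast strain are incubated with test compound. Inhibition of growth is calculated against vehicle-treated controls.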
Assay [3] is described as follows: NCI Yeast Anticancer Drug Screen. Data for the sgs1 mgt1 strain (AID 161).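 Note: 0% = growth of cultures given vehicle only.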 The conditions noted are these: S. cerevisiae sgs1 mgt1 strain, stronger effect = higher value. The gist of the method:
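Read-out: growth inhibition vs vehicle controls. Cells: mutant yeast strain deficient in DNA damage repair.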

Assay [4] can be described thus: NCI Yeast Anticancer Drug Screen. Data for the cln2 rad14 strain (AID 165).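 Note: 0% = growth equal to vehicle treated cultures.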 The following applies: S. cerevisiae cln2 rad14 strain, stronger effect = higher value. The gist of the method: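 The screen exposed genetically defined yeast (cln2 rad14) to test compounds and scored growth inhibition relative to vehicle-treated controls.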
A short description of assay [5]: NCI Yeast Anticancer Drug Screen. Data for the bub3 strain (AID 167). The following applies: S. cerevisiae bub3 mutant strain, stronger effect = higher value. In short, it runs like this: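 Screening used yeast with an engineered genetic alteration affecting cell cycle control. Compound-exposed cultures were compared with vehicle cultures, and reduced growth was taken as inhibition.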

Assay [6] can be described thus: NCI Yeast Anticancer Drug Screen. Data for the mlh1 rad18 strain (AID 175). The conditions noted are these: S. cerevisiae mlh1 rad18 strain growth inhibition, stronger effect = higher value. In short, it runs like this:
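Compound-treated yeast growth, normalised to vehicle controls. Strain bears defined DNA repair mutations.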

[7] abbreviates: at 5.0 µM (retest, dose inferred, filed as 0.5).
Setting [8] is: at 50.0 µM (retest, dose inferred, filed as 5.0).

For nine compounds, growth inhibition results are on record in PubChem BioAssay (NCI).

Compounds without any hit were thinned out: in the full panel of roughly 79,000, 15% have a hit. Values without a mark were called inactive. Activity calls are given as the source filed them. Cut-off read from the data, not from the text of the source: active = growth inhibition above about 70%; inactive = the rest.

With `COC(=O)c1nc(=S)[nH]c(C(=O)OC)c1C(=O)c1ccccn1`, the growth inhibition in assay [1] (setting [7]) is 7%; in assay [1] (setting [8]) it was 93% (active); in assay [1] (at 50.0 µM), 82% (active); in assay [2] (setting [7]), -3%; in assay [2] (setting [8]), 84% (active); in assay [2] (at 50.0 µM), 75% (active). The growth inhibition in assay [3] (setting [7]) is 0%; in assay [3] (setting [8]), 87% (active); in assay [3] (at 50.0 µM), 84.5% (active); in assay [4] (setting [7]) it was 2%; in assay [4] (setting [8]) it was 84% (active); in assay [4] (at 50.0 µM), 70.5% (active). The growth inhibition is 6% in assay [5] (setting [7]); 86% (active) in assay [5] (setting [8]); 82.8% (active) in assay [5] (at 50.0 µM); -15% in assay [6] (setting [7]); 91% (active) in assay [6] (setting [8]); 89.1% (active) in assay [6] (at 50.0 µM).

Turning to `CCCNC(=O)OCc1ccc(NCCN(CC)CC)c2c(=O)c3ccccc3sc12`, the growth inhibition in assay [1] (setting [7]) was 10%; in assay [1] (setting [8]), 17%; in assay [1] (at 50.0 µM), 69%; in assay [2] (setting [7]), -7%; in assay [2] (setting [8]), -6%; in assay [2] (at 50.0 µM), -24%. Further, the growth inhibition in assay [3] (setting [7]) is -4%; in assay [3] (setting [8]), 16%; in assay [3] (at 50.0 µM) it was -8.85%; in assay [4] (setting [7]), 13%; in assay [4] (setting [8]) it was 17%; in assay [4] (at 50.0 µM) it was 9.95%. For the same compound, the growth inhibition in assay [5] (setting [7]) is 14%; in assay [5] (setting [8]) it was 10%; in assay [5] (at 50.0 µM), -31.1%; in assay [6] (setting [7]), 3%; in assay [6] (setting [8]), 2%; in assay [6] (at 50.0 µM), 1.05%.

Regarding `O=S1(=O)CC(Cl)(Cl)C1`, the growth inhibition was 3% in assay [1] (setting [7]); 49% in assay [1] (setting [8]); 19.6% in assay [1] (at 50.0 µM); 3% in assay [2] (setting [7]); 52% in assay [2] (setting [8]); 2.85% in assay [2] (at 50.0 µM). The growth inhibition in assay [3] (setting [7]) is 7%; in assay [3] (setting [8]), 20%; in assay [3] (at 50.0 µM) it was 15.1%; in assay [4] (setting [7]) it was -1%; in assay [4] (setting [8]), 25%; in assay [4] (at 50.0 µM), 75.3% (active). Besides, the growth inhibition in assay [5] (setting [7]) was 4%; in assay [5] (setting [8]), 58%; in assay [5] (at 50.0 µM) it was -17.8%; in assay [6] (setting [7]), 5%; in assay [6] (setting [8]), 58%; in assay [6] (at 50.0 µM), 11.6%.

For `NNC(=O)c1c(SCc2ccccc2)nc2c3ccccc3ccn12`, the growth inhibition was 40% in assay [1] (setting [7]); 93% (active) in assay [1] (setting [8]); 51.5% in assay [1] (at 50.0 µM); 22% in assay [2] (setting [7]); 83% (active) in assay [2] (setting [8]); 35% in assay [2] (at 50.0 µM). The growth inhibition in assay [3] (setting [7]) was 42%; in assay [3] (setting [8]), 90% (active); in assay [3] (at 50.0 µM), 52.6%; in assay [4] (setting [7]), 24%; in assay [4] (setting [8]), 87% (active); in assay [4] (at 50.0 µM), 38.8%. Moreover, the growth inhibition is 33% in assay [5] (setting [7]); 69% in assay [5] (setting [8]); 39.1% in assay [5] (at 50.0 µM); 33% in assay [6] (setting [7]); 93% (active) in assay [6] (setting [8]); 81.3% (active) in assay [6] (at 50.0 µM).

As for `CCC[CH2][Sn]([CH2]CCC)([O]C(=O)C(OC(C)=O)c1ccccc1)[O]C(=O)C(OC(C)=O)c1ccccc1` (configuration not stated), the growth inhibition in assay [1] (setting [7]) is 52%; in assay [1] (setting [8]), 98% (active); in assay [1] (at 50.0 µM), 98.5% (active); in assay [2] (setting [7]) it was 43%; in assay [2] (setting [8]), 98% (active); in assay [2] (at 50.0 µM) it was 97.8% (active). The growth inhibition in assay [3] (setting [7]) is 45%; in assay [3] (setting [8]), 97% (active); in assay [3] (at 50.0 µM), 98.5% (active); in assay [4] (setting [7]), 31%; in assay [4] (setting [8]) it was 97% (active); in assay [4] (at 50.0 µM), 96.4% (active). Further, the growth inhibition was 71% (active) in assay [5] (setting [7]); 97% (active) in assay [5] (setting [8]); 98% (active) in assay [5] (at 50.0 µM); 60% in assay [6] (setting [7]); 98% (active) in assay [6] (setting [8]); 98.5% (active) in assay [6] (at 50.0 µM).

Consider `C1CSCCCSCCCSCCCSCCCSC1`, for which the growth inhibition was 17% in assay [1] (setting [7]); 24% in assay [1] (setting [8]); 31.2% in assay [1] (at 50.0 µM); 8% in assay [2] (setting [7]); 17% in assay [2] (setting [8]); 21.4% in assay [2] (at 50.0 µM). Besides, the growth inhibition in assay [3] (setting [7]) is 7%; in assay [3] (setting [8]) it was 20%; in assay [3] (at 50.0 µM) it was 27.5%; in assay [4] (setting [7]) it was 9%; in assay [4] (setting [8]), 22%; in assay [4] (at 50.0 µM) it was 47.4%. Moreover, the growth inhibition was 22% in assay [5] (setting [7]); 28% in assay [5] (setting [8]); 25.1% in assay [5] (at 50.0 µM); 15% in assay [6] (setting [7]); 36% in assay [6] (setting [8]); -10.8% in assay [6] (at 50.0 µM).

Turning to `CCOc1ccccc1-c1nc2c(s1)C(=O)c1ccccc1C2=O`, the growth inhibition was 87% (active) in assay [1] (setting [7]); 98% (active) in assay [1] (setting [8]); 90% (active) in assay [1] (at 50.0 µM); 100% (active) in assay [2] (setting [7]); 99% (active) in assay [2] (setting [8]); 91.4% (active) in assay [2] (at 50.0 µM). Further, the growth inhibition was 85% (active) in assay [3] (setting [7]); 98% (active) in assay [3] (setting [8]); 92% (active) in assay [3] (at 50.0 µM); 52% in assay [4] (setting [7]); 98% (active) in assay [4] (setting [8]); 89.9% (active) in assay [4] (at 50.0 µM). For the same compound, the growth inhibition in assay [5] (setting [7]) is 98% (active); in assay [5] (setting [8]), 98% (active); in assay [5] (at 50.0 µM), 92.3% (active); in assay [6] (setting [7]), 94% (active); in assay [6] (setting [8]), 98% (active); in assay [6] (at 50.0 µM) it was 91.8% (active).

As for `COC(=O)c1c(C)cccc1C(=O)c1ccc(C)cc1C`, the growth inhibition is -14% in assay [1] (setting [7]); -4% in assay [1] (setting [8]); 2.4% in assay [1] (at 50.0 µM); -10% in assay [2] (setting [7]); -3% in assay [2] (setting [8]); -0.1% in assay [2] (at 50.0 µM). Also, the growth inhibition in assay [3] (setting [7]) was -4%; in assay [3] (setting [8]), 9%; in assay [3] (at 50.0 µM) it was 10.6%; in assay [4] (setting [7]) it was -38%; in assay [4] (setting [8]), -7%; in assay [4] (at 50.0 µM), 2.75%. The growth inhibition in assay [5] (setting [7]) was -2%; in assay [5] (setting [8]), -16%; in assay [5] (at 50.0 µM), 5.05%; in assay [6] (setting [7]), -11%; in assay [6] (setting [8]) it was 21%; in assay [6] (at 50.0 µM), 23.4%.

As to `O=C1C2=C(Nc3cc([N+](=O)[O-])ccc3N2)OC1c1c2ccccc2cc2ccccc12` (configuration not stated), the growth inhibition in assay [1] (setting [7]) was 89% (active); in assay [1] (setting [8]), 98% (active); in assay [1] (at 50.0 µM), 93.5% (active); in assay [2] (setting [7]), 70% (active); in assay [2] (setting [8]) it was 99% (active); in assay [2] (at 50.0 µM), 66.4%. The growth inhibition in assay [3] (setting [7]) was 70% (active); in assay [3] (setting [8]), 99% (active); in assay [3] (at 50.0 µM), 96% (active); in assay [4] (setting [7]), 62%; in assay [4] (setting [8]), 98% (active); in assay [4] (at 50.0 µM), 35.5%. For the same compound, the growth inhibition in assay [5] (setting [7]) was 34%; in assay [5] (setting [8]) it was 99% (active); in assay [5] (at 50.0 µM), 78.4% (active); in assay [6] (setting [7]), 92% (active); in assay [6] (setting [8]) it was 99% (active); in assay [6] (at 50.0 µM) it was 93.6% (active).
